Where a name gives a salt, the structure may show the parent alone. ± gives the standard deviation of the averaged measurements.
Columns and labels:
Assay in all cases: growth (OD600 after 10 h); higher = more growth (less inhibition)
[1] = tested on: E. coli TESEC Alr+ wild-type control; conditions: compound 0.1 mM; raw OD600 reference: median of DMSO wells 0.241, cell-free background 0.041
Protocol: (§1)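 TESEC Mtb Alr E. coli, or the Alr+ wild-type control, in 384-well plates with Prestwick library compounds at 0.1 mM and 1% DMSO, across arabinose induction levels of 1E3 to 1E7 nM. Growth is read as OD600 after 10 h at 37 °C in triplicate biological replicates.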

[2] = tested on: E. coli TESEC Mtb Alr; conditions: compound 0.1 mM
Protocol: as §1

[3] = tested on: E. coli TESEC Mtb Asd; conditions: compound 0.1 mM
Protocol: (§2)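 TESEC E. coli strains in which the native enzyme is deleted and replaced by arabinose-inducible Mtb Asd, DapB, CysH or TrpD, each grown in its selective medium. Strains were screened against the Prestwick library at 0.1 mM and 1% DMSO in 384-well format at low and high arabinose induction. Growth is read as OD600 after 10 h in triplicate.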

[4] = tested on: E. coli TESEC Mtb DapB; conditions: compound 0.1 mM
Protocol: as §2

[5] = tested on: E. coli TESEC Mtb Alr; conditions: compound 0.1 mM; remark: listed apart in the source
Protocol: (§3)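 TESEC Mtb Alr E. coli (ΔaraC ΔtolC ΔentC Δalr ΔdadX, arabinose-inducible Mtb Alr) or the Alr+ wild-type control strain, grown in defined M9-fructose medium without D-alanine in 96-well plates with Prestwick library compounds at 0.1 mM and 1% DMSO. Low Alr induction is 0.1 µM arabinose and high induction is 10 mM arabinose.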

[6] = tested on: E. coli TESEC Alr+ wild-type control; conditions: compound 0.1 mM; raw OD600 reference: median of DMSO wells 0.49, cell-free background 0.052
Protocol: as §3

[7] = arabinose 1000 nM, raw OD600 reference: median of DMSO wells 0.294, cell-free background 0.041
[8] = arabinose 10000 nM, raw OD600 reference: median of DMSO wells 0.264, cell-free background 0.041
[9] = arabinose 100000 nM, raw OD600 reference: median of DMSO wells 0.201, cell-free background 0.041
[10] = arabinose 1000000 nM, raw OD600 reference: median of DMSO wells 0.193, cell-free background 0.041
[11] = arabinose 10000000 nM, raw OD600 reference: median of DMSO wells 0.146, cell-free background 0.041
[12] = arabinose induction (level): High, raw OD600 reference: median of DMSO wells 0.331, cell-free background 0.041
[13] = arabinose induction (level): Low, raw OD600 reference: median of DMSO wells 0.417, cell-free background 0.041
[14] = arabinose induction (level): High, raw OD600 reference: median of DMSO wells […], cell-free background 0.041
[15] = arabinose induction (level): Low, raw OD600 reference: median of DMSO wells 0.227, cell-free background 0.041
[16] = arabinose 100 nM, raw OD600 reference: median of DMSO wells 0.413, cell-free background 0.052
[17] = arabinose 10000000 nM, raw OD600 reference: median of DMSO wells […], cell-free background 0.052

Structure (SMILES)	growth [1]	growth [2, 7]	growth [2, 8]	growth [2, 9]	growth [2, 10]	growth [2, 11]	growth [3, 12]	growth [3, 13]	growth [4, 14]	growth [4, 15]	growth [5, 16]	growth [5, 17]	growth [6]
C[C@@H]1C[C@H]2[C@@H]3C[C@H](F)C4=CC(=O)C=C[C@]4(C)[C@@]3(Cl)[C@@H](O)C[C@]2(C)[C@H]1C(=O)COC(=O)C(C)(C)C [Clocortolone pivalate]	0.24 ± 0.0038	0.307 ± 0.0044	0.29 ± 0.013	0.206 ± 0.031	0.2 ± 0.027	0.151 ± 0.0033	0.198 ± 0.0099	0.322 ± 0.059	0.21 ± 0.0076	0.254 ± 0.0078	0.433 ± 0.0058	0.377 ± 0.017	–
Nc1nc(NC2CC2)c2ncn([C@H]3C=C[C@@H](CO)C3)c2n1 [Abacavir Sulfate]	0.238 ± 0.018	0.295 ± 0.024	0.253 ± 0.0039	0.182 ± 0.012	0.18 ± 0.0053	0.133 ± 0.0075	0.317 ± 0.022	0.423 ± 0.015	0.183 ± 0.018	0.212 ± 0.038	0.408 ± 0.016	0.339 ± 0.0091	–
Clc1ccc(COC(Cn2ccnc2)c2ccc(Cl)cc2Cl)cc1 (stereo not drawn) [Econazole nitrate]	0.0521 ± 0.0032	0.048 ± 0.0022	0.05773 ± 5.8e-05	0.0544 ± 0.0013	0.0574 ± 0.0015	0.0483 ± 0.0014	0.0469 ± 0.00075	0.04693 ± 0.00042	0.04893 ± 0.00047	0.0996 ± 0.064	0.059 ± 0.0077	0.0553 ± 0.0037	–
CN(C(=O)CN(CCO)CC(=O)N(C)C(C)(C)Cc1ccccc1)C(C)(C)Cc1ccccc1 [Oxethazaine]	0.0424 ± 0.0038	0.0404 ± 0.001	0.03963 ± 0.00015	0.0411 ± 0.00087	0.03937 ± 0.00015	0.0411 ± 0.0013	0.179 ± 0.014	0.25 ± 0.037	0.187 ± 0.031	0.202 ± 0.05	0.165 ± 0.2	0.0514 ± 0.00058	–
CC(=O)[C@H]1CC[C@H]2[C@@H]3CCC4=CC(=O)CC[C@]4(C)[C@H]3CC[C@]12C [Progesterone]	0.139 ± 0.0043	0.175 ± 0.01	0.234 ± 0.01	0.145 ± 0.015	0.117 ± 0.0027	0.15 ± 0.012	0.143 ± 0.0076	0.219 ± 0.012	0.178 ± 0.015	0.182 ± 0.013	0.292 ± 0.059	0.0648 ± 0.0061	–
O=C1CN(/N=C/c2ccc(-c3ccc([N+](=O)[O-])cc3)o2)C(=O)N1 [Dantrolene sodium salt]	0.2259 ± 0.00093	0.263 ± 0.0054	0.184 ± 0.003	0.143 ± 0.007	0.105 ± 0.0026	0.131 ± 0.0074	0.167 ± 0.014	0.258 ± 0.013	0.192 ± 0.016	0.231 ± 0.072	0.319 ± 0.1	0.187 ± 0.033	–
NC1CCN(c2c(F)cc3c(=O)c(C(=O)O)cn(C4CC4)c3c2Cl)C1 (stereo not drawn) [Clinafloxacin]	0.0416 ± 0.0001	0.0399 ± 0.00042	0.0399 ± 0.00047	0.0418 ± 0.0019	0.03957 ± 5.8e-05	0.04037 ± 0.00015	0.0476 ± 0.0014	0.0476 ± 0.0014	0.0489 ± 0.0013	0.0481 ± 0.00067	0.05347 ± 0.0004	0.0504 ± 0.00086	–
Clc1ccc2c(c1)CCc1cccnc1C2=C1CCNCC1 [Desloratadine]	0.2 ± 0.015	0.211 ± 0.0061	0.256 ± 0.0088	0.163 ± 0.0094	0.153 ± 0.0064	0.145 ± 0.0037	0.149 ± 0.023	0.251 ± 0.026	0.216 ± 0.033	0.215 ± 0.031	0.398 ± 0.0076	0.288 ± 0.016	–
CC(C)NCC(O)COc1ccc(CCOCC2CC2)cc1 (stereo not drawn) [Betaxolol hydrochloride]	0.222 ± 0.0081	0.301 ± 0.0039	0.26 ± 0.0051	0.232 ± 0.034	0.179 ± 0.014	0.161 ± 0.0056	0.264 ± 0.049	0.359 ± 0.069	0.235 ± 0.026	0.246 ± 0.011	0.404 ± 0.011	0.341 ± 0.014	–
OCc1cc(C(O)CNCCCCCCOCCCCc2ccccc2)ccc1O (stereo not drawn) [Salmeterol]	0.166 ± 0.0032	0.181 ± 0.012	0.159 ± 0.0031	0.171 ± 0.0065	0.0641 ± 0.0012	0.151 ± 0.0035	0.176 ± 0.01	0.202 ± 0.049	0.208 ± 0.017	0.214 ± 0.017	0.349 ± 0.0092	0.201 ± 0.033	–
Nc1ccc(S(=O)(=O)Nc2ccccn2)cc1 [Sulfapyridine]	0.239 ± 0.0046	0.295 ± 0.018	0.261 ± 0.0053	0.219 ± 0.0099	0.174 ± 0.0063	0.141 ± 0.0049	0.354 ± 0.035	0.412 ± 0.015	0.188 ± 0.02	0.215 ± 0.041	0.405 ± 0.013	0.325 ± 0.0082	–
NS(=O)(=O)c1cc2c(cc1C(F)(F)F)NCNS2(=O)=O [Hydroflumethiazide]	0.2612 ± 0.002	0.296 ± 0.0066	0.262 ± 0.01	0.239 ± 0.011	0.1758 ± 0.0006	0.147 ± 0.0041	0.388 ± 0.036	0.442 ± 0.06	0.184 ± 0.012	0.239 ± 0.028	0.406 ± 0.013	0.32 ± 0.053	–
CCOC(=O)[C@H](CCc1ccccc1)N[C@H]1CCc2ccccc2N(CC(=O)O)C1=O [Benazepril HCl]	0.245 ± 0.011	0.044 ± 0.0065	0.0504 ± 0.011	0.253 ± 0.023	0.173 ± 0.0047	0.1615 ± 0.0012	0.293 ± 0.042	0.36 ± 0.066	0.198 ± 0.0085	0.24 ± 0.038	0.0476 ± 0.0029	0.331 ± 0.015	–
CC(=O)[C@H]1CC[C@H]2[C@@H]3C=CC4=CC(=O)CC[C@@]4(C)[C@@H]3CC[C@]12C [Dydrogesterone]	0.103 ± 0.005	0.154 ± 0.041	0.207 ± 0.0034	0.085 ± 0.0042	0.0856 ± 0.0016	0.0751 ± 0.0014	0.225 ± 0.038	0.402 ± 0.068	0.176 ± 0.0054	0.189 ± 0.0083	0.371 ± 0.021	0.101 ± 0.022	–
CC(=O)SCC(Cc1ccccc1)C(=O)NCC(=O)OCc1ccccc1 (stereo not drawn) [Racecadotril]	0.183 ± 0.0055	0.26 ± 0.016	0.241 ± 0.011	0.23 ± 0.022	0.132 ± 0.0014	0.189 ± 0.0054	0.28 ± 0.053	0.215 ± 0.013	0.172 ± 0.012	0.24 ± 0.023	0.398 ± 0.0054	0.298 ± 0.0095	–
CCCc1nc(C)c2c(=O)nc(-c3cc(S(=O)(=O)N4CCN(CC)CC4)ccc3OCC)[nH]n12 [Vardenafil]	0.148 ± 0.0033	0.221 ± 0.0081	0.26 ± 0.011	0.18 ± 0.0021	0.107 ± 0.0037	0.126 ± 0.0068	0.189 ± 0.02	0.238 ± 0.052	0.151 ± 0.0082	0.173 ± 0.018	0.41 ± 0.0051	0.305 ± 0.014	0.55 ± 0.11

Reference: the supplement of paper PMC9262897, “Low-cost anti-mycobacterial drug discovery using engineered E. coli” (Nature Communications, 2022)
